According to PubChem BioAssay AID1159580 (chemical genetic matrix, 2015):
Several values for one entry are separate records, joined by “and”; a condition that tells them apart may be missing. Equal values may be shown once. Among all 5,500 compounds or so, about 2,000 (36%) were called active. About 18% were inconclusive and are not listed. The list shows a part of the results. Unmarked numbers belong to inactive results. Rule as the data show it: active = normalized growth mostly below about 0.91 (no sharp cut-off); inconclusive = no clear call, values can overlap the other calls; inactive = mostly above about 0.92.

Test: chemical genetic growth profiling, strain panel (AID 1159580);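 also: tested at 20 µM; growth read once vehicle control cultures reached saturation at 30 °C; 1 = growth at the plate median or of vehicle wells; lower values mean less growth of the strain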
Settings: S. cerevisiae deletion strains, growth OD

In the case of `COc1ccc(CCN2CCC(Nc3nc4ccccc4n3Cc3ccc(F)cc3)CC2)cc1`, the normalized growth (locus YAL021C, strain ccr4, hits give low values) is reported as 0.721 (active), the normalized growth (locus YAL026C, strain drs2, hits give low values) is reported as 0.783 (active) and the normalized growth (locus YAL030W, strain snc1, hits give low values) is reported as 0.988. For the same compound, the normalized growth (locus YBL061C, strain skt5, hits give low values) was 0.969, the normalized growth (locus YBR009C, strain hhf1, hits give low values) was 0.936 and the normalized growth (locus YBR021W, strain FUR4, hits give low values) was 0.821 (active). The normalized growth (locus YBR023C, strain chs3, hits give low values) was 0.959, the normalized growth (locus YBR171W, strain sec66, hits give low values) was 0.992 and the normalized growth (locus YBR229C, strain ROT2, hits give low values) was 0.972. The normalized growth (locus YBR231C, strain swc5, hits give low values) was 0.981, the normalized growth (locus YBR279W, strain paf1, hits give low values) was 0.954 and the normalized growth (locus YCL011C, strain gbp2, hits give low values) was 0.935. For the same compound, the normalized growth (locus YCL016C, strain dcc1, hits give low values) was 0.919, the normalized growth (locus YCL029C, strain bik1, hits give low values) was 0.983 and the normalized growth (locus YCL061C, strain MRC1, hits give low values) was 0.96. The normalized growth (locus YCL069W, strain vba3, hits give low values) was 0.953, the normalized growth (locus YCR088W, strain abp1, hits give low values) was 0.924 and the normalized growth (locus YDL005C, strain med2, hits give low values) was 0.967. It also gave a normalized growth (locus YDL035C, strain GPR1, hits give low values) of 0.972, a normalized growth (locus YDL040C, strain nat1, hits give low values) of 0.985 and a normalized growth (locus YDL074C, strain BRE1, hits give low values) of 0.935. The normalized growth (locus YDL101C, strain DUN1, hits give low values) was 0.984, the normalized growth (locus YDL134C, strain PPH21, hits give low values) was 0.983 and the normalized growth (locus YDL185W, strain tfp1, hits give low values) was 0.984. For the same compound, the normalized growth (locus YDL192W, strain arf1, hits give low values) was 0.986, the normalized growth (locus YDR001C, strain nth1, hits give low values) was 0.972 and the normalized growth (locus YDR069C, strain doa4, hits give low values) was 0.874 (active). For the same compound, the normalized growth (locus YDR101C, strain arx1, hits give low values) was 0.992, the normalized growth (locus YDR137W, strain rgp1, hits give low values) was 1.18 [resistant] (active) and the normalized growth (locus YDR150W, strain NUM1, hits give low values) was 1. For the same compound, the normalized growth (locus YDR159W, strain sac3, hits give low values) was 0.986, the normalized growth (locus YDR162C, strain NBP2, hits give low values) was 0.986 and the normalized growth (locus YDR195W, strain ref2) was 0.971. The normalized growth (locus YDR297W, strain sur2, hits give low values) was 0.999, the normalized growth (locus YDR318W, strain mcm21, hits give low values) was 0.984 and the normalized growth (locus YDR334W, strain swr1, hits give low values) was 0.979. The normalized growth (locus YDR335W, strain msn5, hits give low values) was 0.959, the normalized growth (locus YDR388W, hits give low values) was 0.687 (active) and the normalized growth (locus YDR392W, strain spt3, hits give low values) was 0.742. The normalized growth (locus YDR502C, strain sam2, hits give low values) was 0.977, the normalized growth (locus YEL003W, strain gim4, hits give low values) was 0.96 and the normalized growth (locus YEL037C, strain rad23, hits give low values) was 0.867 (active). For the same compound, the normalized growth (locus YEL061C, strain CIN8 (second series), hits give low values) was 0.981, the normalized growth (locus YEL061C, strain CIN8, hits give low values) was 0.993 and the normalized growth (locus YER015W, strain faa2, hits give low values) was 0.93. For the same compound, the normalized growth (locus YER016W, strain bim1, hits give low values) was 0.911 (active), the normalized growth (locus YER110C, hits give low values) was 0.992 and the normalized growth (locus YER111C, strain swi4, hits give low values) was 0.962. The normalized growth (locus YER155C, strain BEM2 (second series), hits give low values) was 0.822 (active), the normalized growth (locus YER155C, strain BEM2, hits give low values) was 0.991 and the normalized growth (locus YER167W, strain BCK2, hits give low values) was 0.973. For the same compound, the normalized growth (locus YFR010W, strain ubp6, hits give low values) was 0.838 (active), the normalized growth (locus YGL078C, strain dbp3, hits give low values) was 0.985 and the normalized growth (locus YGL086W, strain mad1, hits give low values) was 1.02. The normalized growth (locus YGL167C, strain pmr1, hits give low values) was 1, the normalized growth (locus YGL173C, strain kem1, hits give low values) was 0.982 and the normalized growth (locus YGL227W, strain vid30, hits give low values) was 0.981. The normalized growth (locus YGL240W, strain doc1, hits give low values) was 0.978, the normalized growth (locus YGL248W, strain PDE1, hits give low values) was 0.985 and the normalized growth (locus YGL253W, strain hxk2, hits give low values) was 0.904 (active). The normalized growth (locus YGR135W, strain pre9, hits give low values) was 0.877 (active), the normalized growth (locus YGR229C, strain SMI1, hits give low values) was 0.971 and the normalized growth (locus YGR252W, strain gcn5, hits give low values) was 0.9. For the same compound, the normalized growth (locus YHR013C, strain ard1, hits give low values) was 0.857, the normalized growth (locus YHR027C, strain rpn1, hits give low values) was 0.954 and the normalized growth (locus YHR030C, strain SLT2, hits give low values) was 0.997 and 0.996. For the same compound, the normalized growth (locus YHR079C, strain IRE1 (second series), hits give low values) was 0.984, the normalized growth (locus YHR079C, strain IRE1, hits give low values) was 0.972 and the normalized growth (locus YHR094C, strain hxt1, hits give low values) was 0.986. The normalized growth (locus YHR129C, strain ARP1, hits give low values) was 0.988, the normalized growth (locus YHR142W, strain chs7, hits give low values) was 0.888 and the normalized growth (locus YHR200W, strain rpn10, hits give low values) was 0.994. For the same compound, the normalized growth (locus YIL066C, strain RNR3, hits give low values) was 0.974, the normalized growth (locus YIL073C, strain SPO22, hits give low values) was 1.74 [resistant] (active) and the normalized growth (locus YIL125W, strain kgd1, hits give low values) was 0.993. The normalized growth (locus YIR030C, strain dcg1, hits give low values) was 0.99, the normalized growth (locus YJL092W, strain hpr5, hits give low values) was 0.917 (active) and the normalized growth (locus YJL095W, strain BCK1 (second series), hits give low values) was 0.991. For the same compound, the normalized growth (locus YJL095W, strain BCK1, hits give low values) was 0.923 and 0.988, the normalized growth (locus YJL115W, strain asf1, hits give low values) was 0.976 and the normalized growth (locus YJL129C, strain trk1, hits give low values) was 0.972. The normalized growth (locus YJL134W, strain LCB3, hits give low values) was 0.998, the normalized growth (locus YJL154C, strain vps35, hits give low values) was 0.962 and the normalized growth (locus YJL164C, strain tpk1, hits give low values) was 0.957. For the same compound, the normalized growth (locus YJL166W, strain qcr8, hits give low values) was 0.974, the normalized growth (locus YJL168C, strain set2, hits give low values) was 0.994 and the normalized growth (locus YJL187C, strain SWE1 (second series), hits give low values) was 0.976. For the same compound, the normalized growth (locus YJL187C, strain SWE1, hits give low values) was 0.982 and the normalized growth (locus YJR043C, strain POL32, hits give low values) was 0.998.
